# Screens (PubChem)
# Sampled rows, rich in hits. Any-hit rate of the full collection: about 7.3%.
# AmpC inh no detg: AmpC beta-lactamase inhibition without detergent. AmpC nitrocefin hydrolysis, absorbance 480 nm, 0.0001% Triton. P00811. Potency, µM (series often up to 57.1 µM), without a hit: top-dose activity change, negative = inhibition, most hits filed as inhibitors. AID 485341. 0.52% of 330,000 active;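 note: potency is the fitted concentration of half-maximal effect; plate controls were no compound for no effect and no enzyme for full effect; nearly all actives have a fitted effect of over 20% in size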
# Target sequence (P00811 whole entry, looked up): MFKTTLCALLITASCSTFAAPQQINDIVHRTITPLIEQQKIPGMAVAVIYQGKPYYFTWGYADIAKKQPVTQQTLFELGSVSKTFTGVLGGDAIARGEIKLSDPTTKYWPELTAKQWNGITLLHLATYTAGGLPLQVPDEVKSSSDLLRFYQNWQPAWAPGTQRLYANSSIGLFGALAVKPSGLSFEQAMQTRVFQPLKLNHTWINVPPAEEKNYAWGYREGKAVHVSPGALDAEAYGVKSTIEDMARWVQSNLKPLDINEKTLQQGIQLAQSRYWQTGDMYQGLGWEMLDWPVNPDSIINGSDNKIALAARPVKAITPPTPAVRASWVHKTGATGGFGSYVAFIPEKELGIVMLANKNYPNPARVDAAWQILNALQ
#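 AmpC (5.3 nM in the dispensed reagent) in 20 mM phosphate pH 7.0 with 0.01% (detergent screen) or 0.0001% Triton X-100 was preincubated with compounds for 15 min at room temperature. Nitrocefin was then added from an 800 uM solution, and hydrolysis was followed at 480 nm.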
# HCMV antiviral: inhibitors of human cytomegalovirus; HFF cells, HCMV-luciferase reporter, 72 h; stronger effect = lower value; activity change, negative = inhibition, % at 57.5 µM; 4.5% of 410,000 active; AID 1259415; in the data active = activity change below about -60%; inconclusive = no clear call, values can overlap the other calls; inactive = above about -39%
#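 Human foreskin fibroblasts infected with luciferase-reporter HCMV at MOI 1 PFU/cell, compounds at two doses. Luciferase measured 72 h post infection; normalized to buffer-only basal and Salinomycin (10uM) controls.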
# FMDV antiviral: foot and mouth disease virus antiviral activity. FMDV antiviral cell-based qHTS. 1.2% of 410,000 active. Potency, µM (highest dose often 57.9 µM), without a hit: at the top dose activity change, negative = inhibition, actives largely listed as inhibitors; calls by dose curve; tested in HEK293T cells; note: read-out not given here; potency is the fitted concentration of half-maximal effect; nearly all actives have a fitted effect of over 45% in size
# AmpC inh detg: AmpC beta-lactamase inhibition with detergent present | P00811 | AmpC hydrolysis of nitrocefin, absorbance 480 nm, 0.01% Triton | Potency, µM (series often up to 114 µM), for the others: top-dose activity change, negative = inhibition, most hits filed as inhibitors | 0.041% of 370,000 active;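 note: potency is the fitted concentration of half-maximal effect; 0% = no-compound wells and -100% = no-enzyme wells; nearly all actives have a fitted effect of over 25% in size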
#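 20 mM phosphate pH 7.0 + 0.01% (detergent screen) or 0.0001% Triton X-100; 5.3 nM AmpC reagent; cpd preinc 15 min RT; nitrocefin (800 uM stock) to start; A480 q20 s × 4 min; Activity was normalised to no-enzyme and no-compound control wells.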
# HCV inh: inhibitors of hepatitis C virus infection. Huh7.5.1 HCVcc-Cre infection, luciferase reporter, 44 h. Potency, µM (doses to about 41.8 µM), without a hit: at the highest dose activity change, negative = inhibition, usual class: inhibitors. 3.4% of 340,000 active; note: potency is the fitted concentration of half-maximal effect
#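 After 44 h co-culture of compound, cells and HCVcc-Cre (~0.5 moi), substrate is added for 15 min at room temperature and luciferase measured over 15 sec. Cells were seeded at 1,000/well and pre-cultured 4 h.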
# * = called active by the depositor; u = inconclusive; x = not tested or not shown; [ ] = another dose, or the depositor's remark. Unless noted, calls come from the whole dose curve; as a rule, active = well fitted curve in the direction sought with a large enough effect; inconclusive = small, poorly fitted or top-dose-only effect, or another doubt; inactive = no such curve, though single readings can be large; an effect the other way counts as inactive or inconclusive. Unless noted, % is set by controls: 0 for no effect and ±100 for the full control effect.
SMILES,AmpC inh no detg,HCMV antiviral,FMDV antiviral,AmpC inh detg,HCV inh
COCCNC(=O)CCc1nnc2ccc(N3CCC(C)CC3)nn12,-2%,-11,-13%,-9%,10%
O=C(NS(=O)(=O)NC1CCCCC1)C1=C(N2CCCC2)COC1=O,-15%,-3,51%,x,-10%
CC(=O)c1c(C)[nH]c(C(=O)COc2ccc(C#N)cc2)c1C,-13%,-8,-25%,-10%,u
CC(=NCc1ccc2c(c1)OCO2)c1c(O)n(C)c(=O)n(C)c1=O,-11%,16,-5%,u,-18%
COc1ccc2c(c1)C(c1cccs1)=NNC(c1ccncc1)=N2,-3%,-16,-7%,-2%,11µM*
CCC(CC)C(=O)Nc1ccc([N+](=O)[O-])cn1,-18%,-84*,-18%,3%,1%
CCN(Cc1ccncc1)Cc1ccc2c(c1)CN(C(=O)c1cccc3c(C)c(C)[nH]c13)CCO2,x,x,5%,x,x
CN(C)CCNC(=O)CNC(=S)N(CCCN1CCOCC1)Cc1cccs1,-8%,3,-2%,-7%,10%
O=C(NNC(=S)NCc1ccccc1)c1ccc2c(c1)OCO2,-12%,-65*,-2%,u,16%
Cc1ccc(-c2noc(CCC(=O)NCCN3CCN(Cc4ccccc4)CC3)n2)cc1,148%,u,-23%,-10%,u
CCOc1ccc(S(=O)(=O)N2CCCCC2)cc1NC(=O)CCNC(=O)c1ccco1,-19%,-15,-5%,-20%,0%
Cc1ccc(/C=C/C(=O)N2CCC(c3nc4ccccc4o3)CC2)cc1,x,26,11%,-3%,x
COC(=O)c1ccccc1NC(=O)C1CC=CCC1C(=O)O (centres undefined),-22%,-60*,9%,u,15%
COC(=O)c1ccccc1C(=O)N(Cc1cccnc1)CC1CCCN(C2CCCCC2)C1 (centres undefined),29%,-26,2%,-2%,11%
Cn1ncc(Cl)c1C(=O)N1CCN(S(=O)(=O)c2cccs2)CC1,-2%,39,-12%,-3%,25%
Cc1ccc(C)c(S(=O)(=O)N2CCCC2CNC(=O)C(=O)NC2CCCC2)c1 (centres undefined),-23%,-23,1%,-10%,-8%
Cc1ccccc1C1c2[nH]c3ccccc3c2C[C@H]2C(=O)N(C3CCN(Cc4ccccc4)CC3)CC(=O)N12 (some centres undefined),87%,39,x,8%,x
CS(=O)(=O)Nc1ccc(C(=O)Nc2ccccc2Cl)cc1,-5%,-34,9%,-2%,-1%
O=C(CN1CCSC1=O)N1CCN(S(=O)(=O)c2ccc(F)cc2)CC1,-5%,-35,-23%,-6%,22%
S=C(Nc1ccccc1)N1CCN(C(=S)c2ccccc2)CC1,-4%[2.29 µM],-102*,-8%,-12%,4%
Cc1ccc2c(c1)c1nc3ccccc3nc1n2C,-16%,241,36%,-12%,11µM*
Cc1ccc2nc(-c3cc(NC(=O)/C=C/c4ccccc4)ccc3Cl)oc2c1,x,13,17%,-2%,x
C=CCNc1oc(-c2cccc3ccccc23)nc1C#N,-25%,7,x,-2%,6.3µM*
Cc1cc(C)n(CCCO)c(=O)c1C#N,-14%,41,-2%,u,9%
Cc1ccc(-n2ncc3c(N4CCCCCC4)ncnc32)cc1Cl,x,-90*,63µM*,9%,x
SMILES,AmpC inh no detg,HCMV antiviral,FMDV antiviral,AmpC inh detg,HCV inh
O=C1CC(c2ccc3c(c2)OCCO3)Oc2ccc([N+](=O)[O-])cc21 (centres undefined),-23%,-77*,u,-1%,-4%
COc1ccc(S(=O)(=O)CC(=O)c2cc3cc(Br)ccc3oc2=O)cc1,28µM*,-20,-15%,2%,-5%
Cc1ccc(C(C)C)c(OCc2nn(CC(=O)c3ccc(Cl)cc3)c3[n+]2CCCCC3)c1,203%,-112*,32µM*,-7%,u
O=C(CSc1ccc(-c2ccccn2)nn1)Nc1cccc(F)c1,-17%,-17,-6%,3%,u
COc1ccc(/C=C2\C(=O)N(c3c(Cl)cc(Cl)cc3Cl)N=C2NC(=O)c2cccc([N+](=O)[O-])c2)cc1,-21%,x,11µM*,-6%,-23%
Oc1ccc(Br)cc1-c1cc(-c2ccc(Cl)cc2)n[nH]1,-35%,-77*,-12%,8%,10µM*
N=c1c2c(-c3ccccc3)c(-c3ccccc3)n(Cc3ccco3)c2ncn1CCCn1ccnc1,102%,-97*,u,2%,u
Cc1ccc(CNC(=O)c2nc(SCc3cccc(C)c3)ncc2Cl)cc1,x,-10,0%,5%,x
